We go through nine compounds from PubChem BioAssay (NCI).

The structures appear in SMILES notation. Values joined by “and” are separate entries in the source; they are usually repeats but may differ in a detail not shown here. Equal values may be shown once. The panel holds about 83,000 compounds, 20% with a hit somewhere; the sample as a whole holds those more often.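 Single-concentration screen, 48 h exposure, 96-well plates. Endpoint: percent growth. Below 10 = active.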 Active and inactive are the calls of the source.

Some test systems named below: NCI-H23 lung; HOP-62 NSCLC; NCI-H460 lung; NCI-H522 lung; 786-0 renal; COLO 205 colon; DU-145 prostate; K-562 leukemia; MDA-MB-231 breast; RXF 393 renal; SF-268 CNS; SF-539 CNS; UACC-257 melanoma; M14 melanoma; NCI-H322M lung; HOP-92 NSCLC; MALME-3M melanoma; SF-295 CNS; A549/ATCC NSCLC; NCI-H226 lung.
Holding throughout (test): NCI-60 one-dose screen, 48 h (100 = growth as untreated, 0 = no growth, -100 = all killed)
What all share (settings): 10 µM unless noted

For the compound `C[N+](C)(C)CN1C(=O)c2ccccc2C1=O`, the growth in the test with NCI-H23 lung is 105% (inactive); with HOP-62 NSCLC, 96% (inactive); in the test on NCI-H460 lung, 105% (inactive); with NCI-H522 lung, 90.9% (inactive); in the test with 786-0 renal, 104% (inactive); with COLO 205 colon, 104% (inactive). Further, the growth with DU-145 prostate is 113% (inactive); with K-562 leukemia, 92% (inactive); in the test on MDA-MB-231 breast it was 114% (inactive); in the test on RXF 393 renal it was 105% (inactive); in the test with SF-268 CNS, 110% (inactive); in the test with SF-539 CNS, 99.5% (inactive). In addition, the growth with UACC-257 melanoma was 97.8% (inactive); with M14 melanoma, 103% (inactive).

As for `O=c1c2ccccc2nc2n1Cc1nc3ccccc3c(=O)n1C2`, the growth in the test on NCI-H23 lung is 92.2% (inactive) and 100% (inactive); in the test on NCI-H322M lung, 97.8% (inactive) and 102% (inactive); in the test with HOP-62 NSCLC, 114% (inactive) and 105% (inactive); in the test with NCI-H460 lung, 95.1% (inactive) and 101% (inactive); with HOP-92 NSCLC, 95.3% (inactive) and 114% (inactive); with NCI-H522 lung it was 89.9% (inactive) and 93.3% (inactive). Also, the growth with 786-0 renal is 103% (inactive) and 104% (inactive); in the test with COLO 205 colon, 111% (inactive) and 130% (inactive); with DU-145 prostate it was 96.4% (inactive) and 102% (inactive); in the test on K-562 leukemia, 107% (inactive) and 62.5% (inactive); with MALME-3M melanoma, 80.1% (inactive) and 108% (inactive); with MDA-MB-231 breast, 99.2% (inactive) and 105% (inactive). In addition, the growth in the test with RXF 393 renal was 107% (inactive) and 108% (inactive); in the test with SF-268 CNS it was 87.5% (inactive) and 103% (inactive); in the test on SF-295 CNS, 105% (inactive) and 112% (inactive); in the test on SF-539 CNS, 99% (inactive) and 102% (inactive); in the test on UACC-257 melanoma, 98.3% (inactive) and 112% (inactive); with M14 melanoma it was 89.3% (inactive) and 94.1% (inactive).

As to `CC(/C=N/N1C(=O)c2ccccc2C1=O)c1ccccc1` (centres undefined), the growth was 108% (inactive) in the test with NCI-H23 lung; 98.1% (inactive) in the test with NCI-H322M lung; 112% (inactive) in the test with HOP-62 NSCLC; 108% (inactive) with NCI-H460 lung; 104% (inactive) in the test with NCI-H522 lung; 88.3% (inactive) in the test on A549/ATCC NSCLC. The growth is 102% (inactive) in the test with 786-0 renal; 114% (inactive) in the test with COLO 205 colon; 115% (inactive) in the test with DU-145 prostate; 106% (inactive) in the test with K-562 leukemia; 101% (inactive) in the test with MALME-3M melanoma; 108% (inactive) in the test on MDA-MB-231 breast. The growth in the test with RXF 393 renal is 101% (inactive); in the test with SF-268 CNS, 117% (inactive); in the test on SF-295 CNS it was 90.9% (inactive); in the test on SF-539 CNS, 106% (inactive); in the test with UACC-257 melanoma, 90.5% (inactive); in the test with M14 melanoma it was 108% (inactive).

`COc1cc(C(=O)N/N=C/c2ccc(N(C)C)cc2)cc(OC)c1OC`: the growth with NCI-H23 lung is 19.4% (inactive); with HOP-62 NSCLC it was 49% (inactive); in the test with NCI-H460 lung it was 3.54% (active); in the test on HOP-92 NSCLC it was 46.8% (inactive); in the test with A549/ATCC NSCLC, 18.4% (inactive); in the test on 786-0 renal it was 42.2% (inactive). In addition, the growth is -25.7% (active) with COLO 205 colon; 0.807% (active) in the test with DU-145 prostate; 14% (inactive) in the test with K-562 leukemia; 30.2% (inactive) in the test with MDA-MB-231 breast; 26.4% (inactive) with RXF 393 renal; 57.6% (inactive) with SF-268 CNS. Also, the growth in the test on SF-295 CNS is 19.1% (inactive); with SF-539 CNS, 14.1% (inactive); with UACC-257 melanoma it was 43.2% (inactive); in the test on M14 melanoma, 6.72% (active).

For `O=[N+]([O-])c1ccccc1N(S(=O)(=O)c1ccccc1)S(=O)(=O)c1ccccc1`, the growth with NCI-H226 lung is 113% (inactive) and 91.2% (inactive); in the test on NCI-H322M lung it was 90% (inactive) and 95% (inactive); in the test with HOP-62 NSCLC, 118% (inactive) and 119% (inactive); in the test with NCI-H460 lung, 108% (inactive) and 114% (inactive); with HOP-92 NSCLC it was 92.8% (inactive) and 101% (inactive); in the test with NCI-H522 lung it was 94.7% (inactive) and 87.3% (inactive). For the same compound, the growth with A549/ATCC NSCLC was 91.3% (inactive) and 80.2% (inactive); with 786-0 renal it was 109% (inactive); in the test with COLO 205 colon it was 129% (inactive) and 117% (inactive); in the test with DU-145 prostate, 118% (inactive) and 99.7% (inactive); in the test with K-562 leukemia, 93% (inactive) and 113% (inactive); in the test with MALME-3M melanoma it was 120% (inactive) and 109% (inactive). The growth with MDA-MB-231 breast is 112% (inactive) and 96.5% (inactive); in the test with RXF 393 renal, 119% (inactive) and 108% (inactive); in the test on SF-268 CNS it was 96.3% (inactive) and 95.2% (inactive); in the test on SF-295 CNS, 108% (inactive) and 77.6% (inactive); with SF-539 CNS, 117% (inactive) and 104% (inactive); in the test with UACC-257 melanoma, 85.7% (inactive) and 92.4% (inactive). In the test with M14 melanoma, the growth was 128% (inactive) and 98.6% (inactive).

`O=C(N/N=C/c1ccc2c(c1)OCO2)c1ccncc1`: the growth in the test with NCI-H226 lung was 108% (inactive) and 93.3% (inactive); with NCI-H322M lung it was 114% (inactive) and 94.6% (inactive); in the test with HOP-62 NSCLC it was 99.5% (inactive) and 108% (inactive); in the test with NCI-H460 lung it was 101% (inactive) and 111% (inactive); with HOP-92 NSCLC, 106% (inactive) and 70.1% (inactive); in the test on NCI-H522 lung it was 77.8% (inactive) and 96.3% (inactive). Besides, the growth is 108% (inactive) and 109% (inactive) in the test on A549/ATCC NSCLC; 109% (inactive) and 101% (inactive) with 786-0 renal; 101% (inactive) and 110% (inactive) with COLO 205 colon; 114% (inactive) and 113% (inactive) in the test on DU-145 prostate; 106% (inactive) in the test with K-562 leukemia; 110% (inactive) and 82.1% (inactive) in the test with MALME-3M melanoma. The growth was 94.5% (inactive) and 108% (inactive) in the test with MDA-MB-231 breast; 114% (inactive) and 103% (inactive) with RXF 393 renal; 109% (inactive) and 102% (inactive) in the test on SF-268 CNS; 113% (inactive) and 107% (inactive) in the test with SF-295 CNS; 101% (inactive) and 123% (inactive) in the test on SF-539 CNS; 92.9% (inactive) and 112% (inactive) in the test on UACC-257 melanoma. For the same compound, in the test with M14 melanoma, the growth is 105% (inactive) and 103% (inactive).

`CC(C)Cc1ccc(C(C)C(=O)NCc2ccc(Cn3c(=O)sn(CCCI)c3=O)cc2)cc1` (centres undefined): the growth in the test with NCI-H23 lung is 92% (inactive) and -78.3% (active); in the test with NCI-H322M lung it was 98.2% (inactive) and 59.4% (inactive); in the test on HOP-62 NSCLC it was -56.2% (active); with NCI-H460 lung, 99.6% (inactive) and 3.28% (active); in the test with NCI-H522 lung, 69% (inactive) and -55.6% (active); with A549/ATCC NSCLC, 95.4% (inactive) and -54.7% (active). Further, the growth in the test with 786-0 renal was 94.3% (inactive) and -88.9% (active); in the test on COLO 205 colon, -62.4% (active); in the test on DU-145 prostate it was 94% (inactive) and -88.2% (active); with K-562 leukemia, 3.55% (active); in the test on MALME-3M melanoma, 92.4% (inactive) and -74.4% (active); with MDA-MB-231 breast, 92.1% (inactive) and -62% (active). In addition, the growth in the test on RXF 393 renal is -94.8% (active); with SF-268 CNS, 91% (inactive) and -64.5% (active); with SF-295 CNS, 96.1% (inactive) and 35.9% (inactive); in the test on SF-539 CNS it was 88.7% (inactive) and -96.6% (active); in the test on UACC-257 melanoma, 77.8% (inactive) and -19.9% (active); with M14 melanoma, 88.8% (inactive) and -66.9% (active).

`Oc1c(CN2CCCCC2)ccc2cccnc12`: the growth with NCI-H23 lung was 79% (inactive) and 80.2% (inactive); with NCI-H322M lung it was 36.5% (inactive) and 32.4% (inactive); in the test on HOP-62 NSCLC it was 52.1% (inactive) and 41.1% (inactive); in the test on NCI-H460 lung, 21.1% (inactive) and 10.5% (inactive); in the test with NCI-H522 lung, -3.86% (active) and 16.2% (inactive); in the test on A549/ATCC NSCLC, 43.6% (inactive) and 36% (inactive). Also, the growth in the test on 786-0 renal is 11% (inactive) and 42.4% (inactive); in the test with COLO 205 colon it was 66.7% (inactive) and 80.4% (inactive); in the test with DU-145 prostate it was 67.9% (inactive) and 53.7% (inactive); with K-562 leukemia it was 28.8% (inactive) and 30.6% (inactive); in the test on MALME-3M melanoma, 88.1% (inactive) and 82.5% (inactive); in the test with MDA-MB-231 breast, 53.2% (inactive) and 46.9% (inactive). The growth was 85.1% (inactive) and 3.68% (active) in the test with RXF 393 renal; 69.3% (inactive) and 47.6% (inactive) in the test on SF-268 CNS; 37.1% (inactive) in the test on SF-295 CNS; 74.7% (inactive) and 57% (inactive) in the test on SF-539 CNS; 77.1% (inactive) and 71.6% (inactive) with UACC-257 melanoma; 20.7% (inactive) and 32.6% (inactive) in the test with M14 melanoma.

For the compound `CNc1cc(-c2cccc(OC(F)(F)F)c2)nc2ccc(N3CCCC3)cc12`, the growth is 66.5% (inactive) and 6.85% (active) and 8.59% (active) with NCI-H23 lung; 61.8% (inactive) and -4.66% (active) and 76.6% (inactive) in the test with NCI-H322M lung; 74.6% (inactive) and 45.7% (inactive) and 33.4% (inactive) in the test with HOP-62 NSCLC; -68% (active) and -62.5% (active) and -65.4% (active) with NCI-H460 lung; -31.9% (active) and 13% (inactive) and 28.5% (inactive) in the test with HOP-92 NSCLC; 32.2% (inactive) and -63.9% (active) and -35.6% (active) in the test with NCI-H522 lung. In addition, the growth is -34.3% (active) and 9.17% (active) and 15.2% (inactive) in the test with A549/ATCC NSCLC; -86% (active) and -95.3% (active) and -67.6% (active) in the test with 786-0 renal; -25.6% (active) and -81.7% (active) and -75.7% (active) in the test on COLO 205 colon; -43.5% (active) and 6.55% (active) and 12.9% (inactive) with DU-145 prostate; -42.3% (active) and -31.2% (active) and -12.4% (active) in the test on K-562 leukemia; -74.2% (active) and -88.1% (active) and -75.4% (active) in the test with MALME-3M melanoma. The growth is -47.4% (active) and -63.4% (active) and -2.52% (active) with MDA-MB-231 breast; -64.4% (active) and -78.3% (active) and -67.5% (active) in the test on RXF 393 renal; 78.9% (inactive) and 61.6% (inactive) and 55.9% (inactive) with SF-268 CNS; 82.8% (inactive) and -66.4% (active) and -74.5% (active) in the test with SF-295 CNS; -76.6% (active) and -78.4% (active) and -68.4% (active) with SF-539 CNS; 82% (inactive) and -59.4% (active) and -57.4% (active) with UACC-257 melanoma. In the test on M14 melanoma, the growth was -87% (active) and -86.6% (active) and -76.4% (active).
